Here are results for 20 compounds from PubChem BioAssay (NCATS).

“And” between values parts separate entries of the source, which are not always exact repeats. Equal entries are not always repeated. Results filed as inconclusive are left out. The source made the active and inactive calls. Unless noted, calls come from the whole dose curve; as a rule, active = well fitted curve in the direction sought with a large enough effect; inconclusive = small, poorly fitted or top-dose-only effect, or another doubt; inactive = no such curve, though single readings can be large; an effect the other way counts as inactive or inconclusive.

In assay [1] the target is Alpha-galactosidase A (Homo sapiens) (UniProt P06280). The experiment in a line: Counterscreen for Glucocerebrosidase Inhibitors: qHTS Assay for Human alpha-Galactosidase at pH 4.5 (AID 992). Note: 0% is about no effect. In a few lines: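 Read-out is 4-methylumbelliferone fluorescence (365 nm excitation, 440 nm emission) after a pH 10 NaOH/glycine stop. Reactions held 2 nM enzyme and 80 uM substrate at pH 4.5 for 20 min at room temperature.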
Chain of Alpha-galactosidase A (Homo sapiens) (P06280 whole entry, looked up): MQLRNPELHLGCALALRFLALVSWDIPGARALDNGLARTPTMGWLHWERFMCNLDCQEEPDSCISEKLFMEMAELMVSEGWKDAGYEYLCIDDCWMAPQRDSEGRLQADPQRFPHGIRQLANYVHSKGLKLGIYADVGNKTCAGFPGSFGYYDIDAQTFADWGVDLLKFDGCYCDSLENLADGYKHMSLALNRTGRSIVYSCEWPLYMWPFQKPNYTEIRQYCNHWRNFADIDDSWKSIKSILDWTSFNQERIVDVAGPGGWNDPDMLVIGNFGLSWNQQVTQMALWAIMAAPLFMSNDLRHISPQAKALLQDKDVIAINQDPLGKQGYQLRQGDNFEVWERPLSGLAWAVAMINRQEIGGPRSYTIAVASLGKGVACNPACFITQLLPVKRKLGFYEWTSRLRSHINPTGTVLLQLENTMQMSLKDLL
Background: A counterscreen serves to expose hits that act by an unwanted route or on another target.

Assay [2] addresses alpha-glucosidase (Oryza sativa, rice) (UniProt Q653V4). The experiment in a line: Counterscreen for Glucocerebrosidase Inhibitors: qHTS Assay for Rice alpha-Glucosidase at pH 5.0 (AID 997).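 Note: 0% = full activity with enzyme and -100% = basal without enzyme.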 In a few lines: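 Rice alpha-glucosidase (4 nM final) with 400 uM 4-methylumbelliferyl-alpha-D-glucopyranoside in citrate buffer pH 5.0, 20 min at room temperature, stopped at pH 10; fluorescence 365/440 nm, compounds 0.7 nM–77 uM, AC50 from Hill fits.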

A short description of assay [3]: qHTS Assay for Lipid Storage Modulators (AID 1519; calls by dose curve; for activity change, negative = inhibition: % is set by controls: 0 for no effect and ±100 for the full control effect). The settings on record: Drosophila S3 cells, BODIPY lipid droplet/cell ratio, laser cytometry, cells loaded with oleic acid. In a few lines:
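Cells seeded at 5,000 per well were treated with compounds over a concentration series and loaded with oleic acid (400 uM, as added). Lipid droplet fluorescence (488 nm excitation, 500-530 nm channel) was read by laser-scanning cytometry and normalized to 20 uM Triacsin C.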

Assay [4] concerns the target DNA repair nuclease/redox regulator APEX1 (Homo sapiens) (UniProt P27695). The experiment in a line: qHTS Validation Assay for Inhibitors of the Human Apurinic/apyrimidinic Endonuclease 1 (APE1) (AID 1705;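 note: TAMRA fluorescence gain over two minutes as APE1 cuts a quenched THF abasic duplex; % is set by controls: 0 for no effect and ±100 for the full control effect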). The procedure, abridged:
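Human APE1 was preincubated with compound for 15 min at room temperature, then 50 nM (final) THF-abasic double-stranded DNA substrate bearing 5'-TAMRA and 3'-BHQ-2 was added. Incision-driven fluorescence rise (ex 525/em 598 nm) was read kinetically.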
A general note: In qHTS, concentration-response curves come from the screen itself.

Assay [5] in a line: Counterscreen for APE1 Inhibitors: Fluorescent Dye Displacement Validation Assay (AID 1707).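 Note: plate controls were ThO with dsDNA and no compound for no effect and ThO without dsDNA for full effect.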 The procedure, abridged:
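ThO 250 nM + dsDNA 50 nM (THF abasic site, 5'-TAMRA), Tris-HCl pH7.5/50mM NaCl/2 mM MgCl2/0.01% Tween-20; compounds pin-transferred; ex 480/em 540 nm endpoint. Neutral = no compound; no-DNA ThO wells = negative control.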

Assay [6] concerns the target Endonuclease 4 (Escherichia coli (strain K12)) (UniProt P0A6C1). The experiment in a line: Counterscreen for APE1 Inhibitors: qHTS Validation Assay for Inhibitors of Endonuclease IV (AID 1708). Note: % is set by controls: 0 for no effect and ±100 for the full control effect. In a few lines: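 Concentration-response counterscreen run identically to the APE1 assay: 15 min room-temperature preincubation of 2 nM enzyme with compound, reaction started with 50 nM quenched abasic DNA, progress taken from kinetic fluorescence.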

Assay [7] is described as follows: qHTS for differential inhibitors of proliferation of Plasmodium falciparum line 7G8 (AID 1815).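 For activity change, negative = inhibition: plate controls were vehicle wells for no effect and reference inhibitor wells for full effect.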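 Note: parasite growth measured after three days of incubation.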 Note: potency is the fitted concentration of half-maximal effect.
A short description of assay [8]: qHTS for differential inhibitors of proliferation of Plasmodium falciparum line 3D7 (AID 1876). Note: potency is the fitted concentration of half-maximal effect.
Assay [9] can be described thus: qHTS for differential inhibitors of proliferation of Plasmodium falciparum line D10 (AID 1877).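 For activity change, negative = inhibition: plate controls were vehicle wells for no effect and reference inhibitor wells for full effect.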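 Note: parasites grown with compound for 72 h before DNA staining.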 Note: potency is the fitted concentration of half-maximal effect.
A short description of assay [10]: Validation of Assay for Modulators of Lamin A Splicing (AID 1459; active = well fitted curve in the direction sought with a large enough effect in the signal ratio; the % refers to the signal ratio;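 note: cells exposed to compound for two days before reading; 0% is about no effect; ratio rise marks activators and ratio drop marks inhibitors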). In a few lines: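 S3 HeLa cells stably expressing a lamin A-EGFP splicing minigene and DsRed2 were seeded at 600 cells/well in Opti-MEM with 2% FBS, pin-dosed, and incubated 48 hrs at 37 °C, 5% CO2. Laser-scanning cytometry (488 nm) gave GFP/RFP total intensity ratio.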
Assay [11] is described as follows: qHTS for differential inhibitors of proliferation of Plasmodium falciparum line GB4 (AID 1816).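 For activity change, negative = inhibition: 0% = vehicle DMSO and -100% = reference inhibitor.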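 Note: parasite growth measured after 72 h incubation.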 Note: potency is the fitted concentration of half-maximal effect. The settings on record: Potency: Plasmodium falciparum GB4 proliferation inhibition.
The mark [12] stands for this setting: measured here: cell count channel max response.
The mark [13] stands for this setting: measured here: lipid channel max response.

Chain of DNA repair nuclease/redox regulator APEX1 (Homo sapiens) (P27695 whole entry, looked up): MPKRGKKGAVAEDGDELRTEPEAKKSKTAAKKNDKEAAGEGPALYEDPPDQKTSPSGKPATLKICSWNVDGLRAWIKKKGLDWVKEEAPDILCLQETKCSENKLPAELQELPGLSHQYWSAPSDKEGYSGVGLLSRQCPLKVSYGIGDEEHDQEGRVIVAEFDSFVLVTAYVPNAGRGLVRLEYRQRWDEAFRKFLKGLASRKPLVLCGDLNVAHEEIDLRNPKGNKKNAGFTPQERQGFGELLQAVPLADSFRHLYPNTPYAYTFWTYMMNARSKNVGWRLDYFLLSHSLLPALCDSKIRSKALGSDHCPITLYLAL

`N[C@@H](Cc1c[nH]c2ccccc12)C(=O)O`: the result in assay [1] and in assay [2] was inactive. Also, the activity change, negative = inhibition in assay [3] (at 57.5 µM (top of the series)) was 1.05% (inactive). For the same compound, the max response in [3] (setting [12]) amounted to 61.2%; in assay [3] (setting [13]), 63.3%. Moreover, the Potency entry in assay [4], in assay [5] and in assay [6] was “inactive” in each case. For the same compound, in assay [7], the Potency is 11.2 µM (active).
With `CCCCOc1cc(CC2CNC(=O)N2)ccc1OC` (stereo not drawn), the activity change, negative = inhibition in [3] (at 57.5 µM (top of the series)) is 7.3% (inactive). The max response was found to be 28.9% in [3] (setting [12]) and 40.3% in assay [3] (setting [13]). Also, the Potency result in assay [4], in assay [5], in [6], in assay [8] and in assay [9] was “inactive” in each case.
Consider `CC(N)(Cc1ccc(O)c(O)c1)C(=O)O` (stereo not drawn), for which the outcome in [10] was inactive. Besides, the Potency entry in [5], in [6], in assay [7], in assay [8] and in [9] was “inactive” each time.
On to `CC(C)Cn1c(=O)n(C)c(=O)c2[nH]cnc21`, for which the compound was classed as inactive in [1] and in assay [2]. For the same compound, in assay [3] (at 57.5 µM (top of the series)), the activity change, negative = inhibition is 2.93% (inactive). Further, the values for the max response in assay [3] (setting [12]) and in assay [3] (setting [13]) were 8.14% and 8.87%, respectively. The Potency result in assay [4], in assay [5], in assay [6], in assay [7], in assay [11] and in [8] was “inactive” each time. The Potency result in [9] was “inactive”.
On to `CC1CNCCN1S(=O)(=O)c1cccc2cnccc12` (stereo not drawn), for which the activity change, negative = inhibition in assay [3] (at 57.5 µM (top of the series)) is -0.941% (inactive). Moreover, the max response was found to be 3.07% in assay [3] (setting [12]) and 3.63% in assay [3] (setting [13]). Besides, the Potency result in assay [4], in assay [5], in [6], in [8] and in assay [9] was “inactive” each time. Also, the Potency in [11] was 12.6 µM (active).
For the compound `CCSC(=N)N`, the result in assay [1] and in assay [2] was inactive. The activity change, negative = inhibition in assay [3] (at 57.5 µM (top of the series)) was 3.43% (inactive) and 3.42% (inactive) and 1.1% (inactive). Moreover, the max response in [3] (setting [12]) is 11.3% and -10.8% and -6.69%; in assay [3] (setting [13]) it was 15.2% and -3.11% and -5.48%. Besides, the Potency result in [4], in assay [5], in assay [6], in assay [7], in assay [11] and in [8] was “inactive” each time. Besides, the Potency entry in assay [9] was “inactive”.
For the compound `COc1ccccc1N1CCN(CCCCNC(=O)c2ccc3ccccc3c2)CC1`, the compound was classed as inactive in [1] and in [2]. Besides, the activity change, negative = inhibition in assay [3] (at 25.7 µM (top of the series)) is 0.195% (inactive). Besides, the max response in [3] (setting [12]) was 1.63%; in [3] (setting [13]), 1.88%. Besides, the Potency result in assay [4], in assay [5] and in assay [6] was “inactive” throughout. Besides, the Potency in assay [7] was 7.08 µM (active); in [11] it was 10 µM (active); in assay [8] it was 2 µM (active); in [9], 10 µM (active).
`C#CCn1c(=O)c2c(ncn2C)n(C)c1=O`: the call in assay [1] and in assay [2] was inactive. The activity change, negative = inhibition in [3] (at 57.5 µM (top of the series)) was 2.4% (inactive). Further, the max response in assay [3] (setting [12]) was -11.8%; in assay [3] (setting [13]) it was -10.7%. Further, the Potency result in assay [4], in assay [5], in assay [6], in assay [7], in [11] and in assay [8] was “inactive” throughout. Further, in assay [9], the Potency result is “inactive”.
`N=C(N)c1ccccc1`: the result in assay [1] and in [2] was inactive. Besides, in assay [3] (at 57.5 µM (top of the series)), the activity change, negative = inhibition was 0.991% (inactive). In addition, the max response in assay [3] (setting [12]) stood at 9.53%; in [3] (setting [13]), 1.79%. The Potency entry in assay [4], in [5], in assay [6], in assay [7], in [11] and in assay [8] was “inactive” in each case. In addition, in assay [9], the Potency result is “inactive”.
For the compound `CNC(=O)c1cc2c(cn1)[nH]c1ccccc12`, the compound was called inactive in assay [1], in assay [2] and in assay [10]. In addition, the Potency entry in assay [5], in [6] and in assay [9] was “inactive” throughout. In addition, the Potency in assay [7] is 12.6 µM (active).
Take `O=c1ccn([C@@H]2O[C@H](COP(=O)(O)OP(=O)(O)O)[C@@H](O)[C@H]2O)c(=O)[nH]1`: the activity change, negative = inhibition in assay [3] (at 57.5 µM (top of the series)) was 1.87% (inactive). Further, the max response in [3] (setting [12]) was -6.87%; in [3] (setting [13]), -4.31%. Further, the Potency result in assay [4], in assay [5], in assay [6], in assay [7], in assay [11] and in assay [9] was “inactive” each time.
`NC1(C(=O)O)CC1`: the compound was called inactive in [1] and in assay [2]. In addition, the activity change, negative = inhibition in [3] (at 57.5 µM (top of the series)) was 3.79% (inactive). In addition, the max response was 18.9% in assay [3] (setting [12]) and 25.1% in assay [3] (setting [13]). Moreover, the Potency entry in [4], in assay [5] and in assay [6] was “inactive” in each case. Besides, the Potency in assay [8] was 11.2 µM (active).
For `COc1ccc2c(c1)c(CC(=O)O)c(C)n2Cc1ccc(Cl)cc1`, the outcome in assay [1] and in assay [2] was inactive. Moreover, in assay [3] (at 57.5 µM (top of the series)), the activity change, negative = inhibition was -1.87% (inactive). Moreover, the max response is -35.2% in [3] (setting [12]) and -34.3% in assay [3] (setting [13]). Besides, the Potency entry in assay [4], in assay [5] and in [6] was “inactive” in each case. The Potency in assay [7] was 14.1 µM (active); in assay [11], 10 µM (active); in assay [8], 11.2 µM (active); in [9], 14.1 µM (active).
As to `NCCC1CCCC(CCN)N1` (stereo not drawn), in [3] (at 57.5 µM (top of the series)), the activity change, negative = inhibition is -3.87% (inactive). The max response in assay [3] (setting [12]) is -16%; in [3] (setting [13]) it was -17.4%. The Potency entry in assay [4], in assay [5], in assay [7], in [11], in assay [8] and in [9] was “inactive” each time.
Regarding `NCCS(=O)O`, the compound was classed as inactive in assay [1] and in assay [2]. Moreover, the activity change, negative = inhibition in [3] (at 57.5 µM (top of the series)) was -6.29% (inactive) and 1.76% (inactive). In addition, the max response in [3] (setting [12]) was -10.2% and 4.71%; in assay [3] (setting [13]), -16.1% and 6.07%. Also, the Potency entry in [4], in assay [5], in assay [6], in assay [7], in [11] and in assay [8] was “inactive” throughout. Also, the Potency entry in assay [9] is “inactive”.
With `C=C(C)C1CC=C(C(=O)O)CC1` (stereo not drawn), the activity change, negative = inhibition in [3] (at 57.5 µM (top of the series)) is 0.974% (inactive) and 1.72% (inactive). Moreover, the max response in assay [3] (setting [12]) is 16.2% and 48.1%; in assay [3] (setting [13]), 18.4% and 48.7%. Further, the Potency result in assay [4], in assay [5], in [6], in [7], in [11] and in assay [8] was “inactive” throughout. Further, in assay [9], the Potency result is “inactive”.
Consider `N=C(N)SCCc1cnc[nH]1`, for which the compound was called inactive in [1] and in assay [2]. In addition, the activity change, negative = inhibition in [3] (at 57.5 µM (top of the series)) is 2.03% (inactive). The values for the max response in [3] (setting [12]) and in [3] (setting [13]) were 1.98% and 5.06%, respectively. Further, the Potency entry in [4], in assay [5], in assay [6], in assay [7], in assay [11] and in assay [8] was “inactive” in each case. For the same compound, in assay [9], the Potency result was “inactive”.
Consider `N[C@H](C(=O)O)c1cc(O)cc(O)c1`, for which the compound was classed as inactive in assay [1] and in [2]. Besides, the activity change, negative = inhibition in assay [3] (at 57.5 µM (top of the series)) is 10.3% (inactive) and 1.43% (inactive) and 0.261% (inactive). Besides, the max response in assay [3] (setting [12]) was 7.08% and 3.62% and -19%; in assay [3] (setting [13]), 19.7% and 15.4% and -15.9%. The Potency entry in [4], in assay [5], in [6], in assay [7], in assay [11] and in assay [8] was “inactive” each time. In addition, the Potency result in assay [9] is “inactive”.
On to `COc1cc([C@@H]2c3cc4c(cc3[C@H](O)C3COC(=O)[C@@H]32)OCO4)cc(OC)c1OC` (stereo partly drawn), for which the Potency entry in [4] and in assay [5] was “inactive” each time.
For the compound `COC(=O)C(N)Cc1ccc(Cl)cc1` (stereo not drawn), the Potency result in [4], in assay [5], in assay [6], in assay [7], in assay [11] and in assay [8] was “inactive” each time. Moreover, the Potency entry in [9] is “inactive”.
